Molecules are shown by their SMILES. Inconclusive results are not listed. Entries that show only a call come without a potency. Calls of active or inactive are those of the source. Unless noted, calls follow the shape of the dose curve; as a rule, active = well fitted curve in the direction sought with a large enough effect; inconclusive = small, poorly fitted or top-dose-only effect, or another doubt; inactive = no such curve, though single readings can be large; an effect the other way counts as inactive or inconclusive.

Chain of Single-stranded DNA cytosine deaminase (Homo sapiens) (Q9GZX7 whole entry, looked up): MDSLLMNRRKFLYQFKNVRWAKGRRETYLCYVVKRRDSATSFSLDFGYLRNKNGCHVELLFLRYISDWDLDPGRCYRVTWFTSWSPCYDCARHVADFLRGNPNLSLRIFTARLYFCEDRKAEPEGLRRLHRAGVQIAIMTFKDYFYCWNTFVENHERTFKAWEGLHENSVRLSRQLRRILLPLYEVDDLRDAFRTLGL

Tested on in one experiment: not listed separately
The experiment can be described thus: Validation qHTS assay for inhibitors of Activation Induced Cytidine Deaminase (AID): UDG Counterscreen signal (AID 1347427). The settings on record: biochemical UDG counterscreen, fluorescence signal; series mostly up to 115 µM. In outline:
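Fluorescence at 560 nm excitation, 665 nm emission reports UDG signal after 250 mM NaOH (2x) addition and 30 min. Enzymes (AID 1 uM, UDG 2 U/mL, at 4/3x) preincubated 10 min with compound, then 4 h with 4x 250 nM DJC20/DJC23 substrate at room temperature.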
A general note: In qHTS, concentration-response curves come from the screen itself.
As for `C=CCN(C1=NCCN1)c1c(Cl)cccc1Cl`, the Potency entry was “inactive”.

For the compound `COc1cc(CC(C)N)c(OC)cc1I` (centres undefined), the Potency result was “inactive”.

`C[C@@H]1O[C@H](C[N+](C)(C)C)CS1`: the Potency entry was “inactive”.

As for `O=C(O)c1cc[c]([Hg][Cl])cc1`, the Potency entry was “inactive”.

`COc1ccc2c(c1)[C@@]13CCCC[C@H]1[C@@H](C2)NCC3`: the Potency entry was “inactive”.

On to `CCCCCCC(C)(C)c1ccc([C@@H]2C[C@H](O)CC[C@H]2CCCO)c(O)c1`, for which the Potency result was “inactive”.

With `COc1ccc2c(c1)/C(=C/c1cnc[nH]1)C(=O)N2`, the Potency entry is “inactive”.

For `C[Se]C[C@H](N)C(=O)O`, the Potency result was “inactive”.

For `CC(C)[C@@]1(NC(=O)[C@@H]2C[C@@H]3c4cccc5[nH]cc(c45)C[C@H]3N(C)C2)O[C@@]2(O)[C@@H]3CCCN3C(=O)[C@H](Cc3ccccc3)N2C1=O`, the Potency entry is “inactive”.

In the case of `CCCN(CCC)CCc1c[nH]c2ccc(C(N)=O)cc12`, the Potency entry was “inactive”.

For `CCN(CCCl)Cc1ccccc1Br`, the Potency result is “inactive”.

As to `C/C(O)=C(\C#N)C(=O)Nc1cc(Br)ccc1Br`, the Potency result is “inactive”.

The next experiment addresses Single-stranded DNA cytosine deaminase (Homo sapiens) (UniProt Q9GZX7). The experiment can be described thus: Validation qHTS assay for inhibitors of Activation Induced Cytidine Deaminase (AID): AID signal (AID 1347429). Particulars: Recombinant AID, FRET ssDNA deamination with UDG, fluorescence; series mostly up to 115 µM. In outline:
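AID+UDG coupled FRET deamination; cpds up to 114 uM final; DJC20/DJC23 substrate, 4 hr RT; NaOH stop, 30 min RT; read Ex 540/Em 590.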
As to `NC(Cc1ccc(N(CCCl)CCCl)cc1)C(=O)O` (centres undefined), the Potency result is “inactive”.

As to `CCCn1c(C)c(C(=O)c2ccc3ccccc3c2)c2ccccc21`, the Potency entry is “inactive”.

Regarding `C=CCN1CC[C@]23c4c5ccc(O)c4O[C@H]2/C(=N/NC(=O)c2ccccc2)CC[C@@]3(O)[C@H]1C5`, the Potency result was “inactive”.

As for `N[C@@H](Cn1ccc(=O)[nH]c1=O)C(=O)O`, the Potency result was “inactive”.

Take `N[C@@H](CCl)C(=O)O`: the Potency result is “inactive”.

As to `O=c1c2ccccc2[se]n1-c1ccccc1`, the Potency result is “inactive”.

As for `C[C@@H]1[C@@H]2Cc3ccc(O)cc3[C@@]1(C)CCN2CC1CC1`, the Potency entry is “inactive”.

Regarding `O=[N+]([O-])c1ccc2nc(N3CCNCC3)ccc2c1`, the Potency entry was “inactive”.

Regarding `C=CCN1CC[C@]23c4c5ccc(O)c4O[C@@H]2/C(=N/N=C2\CC[C@@]4(O)C6Cc7ccc(O)c8c7[C@@]4(CCN6CC=C)[C@@H]2O8)CC[C@@]3(O)C1C5`, the Potency entry was “inactive”.

On to `C=CCN1CCc2cccc3c2[C@H]1Cc1ccc(O)c(O)c1-3`, for which the Potency entry is “inactive”.

Regarding `COc1ccc2c(c1)c(CCN1CCOCC1)c(C)n2C(=O)c1cccc(Cl)c1Cl`, the Potency entry is “inactive”.

Take `C=CCN(C1=NCCN1)c1c(Cl)cccc1Cl`: the Potency entry was “inactive”.

In the case of `COc1cc(CC(C)N)c(OC)cc1I` (centres undefined), the Potency result was “inactive”.

As to `C[C@@H]1O[C@H](C[N+](C)(C)C)CS1`, the Potency entry was “inactive”.

As for `O=C(O)c1cc[c]([Hg][Cl])cc1`, the Potency result was “inactive”.

Take `COc1ccc2c(c1)[C@@]13CCCC[C@H]1[C@@H](C2)NCC3`: the Potency result is “inactive”.

`CCCCCCC(C)(C)c1ccc([C@@H]2C[C@H](O)CC[C@H]2CCCO)c(O)c1`: the Potency result is “inactive”.

Consider `COc1ccc2c(c1)/C(=C/c1cnc[nH]1)C(=O)N2`, for which the Potency result is “inactive”.

As to `C[Se]C[C@H](N)C(=O)O`, the Potency result was “inactive”.

As to `CC(C)[C@@]1(NC(=O)[C@@H]2C[C@@H]3c4cccc5[nH]cc(c45)C[C@H]3N(C)C2)O[C@@]2(O)[C@@H]3CCCN3C(=O)[C@H](Cc3ccccc3)N2C1=O`, the Potency result is “inactive”.

For `CCCN(CCC)CCc1c[nH]c2ccc(C(N)=O)cc12`, the Potency result is “inactive”.

In the case of `CCN(CCCl)Cc1ccccc1Br`, the Potency entry is “inactive”.

On to `C/C(O)=C(\C#N)C(=O)Nc1cc(Br)ccc1Br`, for which the Potency entry was “inactive”.

Tested on in another experiment: not listed separately
In words: Primary qHTS for inhibitors of SARS-S pseudo-typed particle cell entry (AID 1479145; calls by dose curve; also: nearly all actives have a fitted effect of over 45% in size). Particulars: SARS-S pseudotyped particle cell entry, luciferase reporter; series mostly up to 57.1 µM.
Regarding `CC1CCC(C(C)C)C(OC(=O)c2ccccc2N)C1` (centres undefined), the compound was called inactive.

In the case of `NCC(O)c1cccc(O)c1` (centres undefined), the outcome was inactive.

Take `CN1[C@H]2CC[C@@H]1[C@@H](C(=O)O)[C@@H](OC(=O)c1ccccc1)C2`: the call was inactive.

As to `CC[C@H](C)[C@H]1O[C@]2(C=C[C@@H]1C)C[C@@H]1C[C@@H](C/C=C(\C)[C@@H](O[C@H]3C[C@H](OC)[C@@H](O[C@H]4C[C@H](OC)[C@@H](O)[C@H](C)O4)[C@H](C)O3)[C@@H](C)/C=C/C=C3\CO[C@@H]4[C@H](O)C(C)=C[C@@H](C(=O)O1)[C@]34O)O2`, the call was inactive.

In the case of `O=C(O)C(Cl)(Cl)Cl`, the outcome was inactive.

With `CC(=O)O[C@H]1CC[C@H]2[C@@H]3CCC4=CC(=O)CCC4=C3C=C[C@]12C`, the compound was called inactive.

As to `O=C(C[C@@H]1NCCC[C@H]1O)Cn1cnc2cc(Br)c(Cl)cc2c1=O`, the outcome was inactive.

On to `CC(C)CCON=O`, for which the compound was classed as inactive.

Consider `Cn1sc(Cl)cc1=O`, for which the compound was classed as inactive.

On to `COc1cc2c(cc1OC)[C@@]13CCN4CC5=CCO[C@H]6CC(=O)N2[C@H]1[C@H]6[C@H]5C[C@H]43`, for which the result was inactive.

As to `C=CC[C@]1(O)CC[C@H]2[C@@H]3CCC4=CCCC[C@@H]4[C@H]3CC[C@@]21C`, the outcome is “inactive [at 114 µM]”.

For the compound `c1ccc2sc(SNC3CCCCC3)nc2c1`, the result was inactive.

Tested on in a further experiment: not listed separately
The experiment can be described thus: Primary qHTS for Huh7 cytotoxicity: counterscreen for inhibitors of MERS-S pseudotyped particle cell entry (AID 1479147; calls by dose curve). The settings on record: cell viability read-out; series mostly up to 57.1 µM.
In the case of `CC1CCC(C(C)C)C(OC(=O)c2ccccc2N)C1` (centres undefined), the outcome was inactive.

With `NCC(O)c1cccc(O)c1` (centres undefined), the outcome was inactive.

`CN1[C@H]2CC[C@@H]1[C@@H](C(=O)O)[C@@H](OC(=O)c1ccccc1)C2`: the outcome is “inactive [at 114 µM]”.

Take `CC[C@H](C)[C@H]1O[C@]2(C=C[C@@H]1C)C[C@@H]1C[C@@H](C/C=C(\C)[C@@H](O[C@H]3C[C@H](OC)[C@@H](O[C@H]4C[C@H](OC)[C@@H](O)[C@H](C)O4)[C@H](C)O3)[C@@H](C)/C=C/C=C3\CO[C@@H]4[C@H](O)C(C)=C[C@@H](C(=O)O1)[C@]34O)O2`: the result was inactive.

For `O=C(O)C(Cl)(Cl)Cl`, the outcome was inactive.

Turning to `CC(=O)O[C@H]1CC[C@H]2[C@@H]3CCC4=CC(=O)CCC4=C3C=C[C@]12C`, the result was inactive.

As for `O=C(C[C@@H]1NCCC[C@H]1O)Cn1cnc2cc(Br)c(Cl)cc2c1=O`, the outcome was inactive.

Consider `CC(C)CCON=O`, for which the result was inactive.

As to `Cn1sc(Cl)cc1=O`, the outcome was inactive.

Take `COc1cc2c(cc1OC)[C@@]13CCN4CC5=CCO[C@H]6CC(=O)N2[C@H]1[C@H]6[C@H]5C[C@H]43`: the outcome was inactive.

Take `C=CC[C@]1(O)CC[C@H]2[C@@H]3CCC4=CCCC[C@@H]4[C@H]3CC[C@@]21C`: the outcome is “inactive [at 114 µM]”.

As to `c1ccc2sc(SNC3CCCCC3)nc2c1`, the outcome was inactive.

Source of the values: PubChem BioAssay (NCATS).
